Sampled rows, rich in hits. Any-hit rate of the full collection: about 2.6%.
AmpC inh det: AmpC beta-lactamase inhibition, detergent assay | purified AmpC, nitrocefin hydrolysis with detergent | Potency, µM (series often up to 28.7 µM), without a hit: at the top dose activity change, negative = inhibition | actives 0.09% (n = 71,000) | AID 584; active means well fitted curve in the direction sought with a large enough effect; inconclusive means small, poorly fitted or top-dose-only effect; further: on the % scale 0 is the no-effect control and ±100 the full control effect
Target sequence (P00811 whole entry, looked up): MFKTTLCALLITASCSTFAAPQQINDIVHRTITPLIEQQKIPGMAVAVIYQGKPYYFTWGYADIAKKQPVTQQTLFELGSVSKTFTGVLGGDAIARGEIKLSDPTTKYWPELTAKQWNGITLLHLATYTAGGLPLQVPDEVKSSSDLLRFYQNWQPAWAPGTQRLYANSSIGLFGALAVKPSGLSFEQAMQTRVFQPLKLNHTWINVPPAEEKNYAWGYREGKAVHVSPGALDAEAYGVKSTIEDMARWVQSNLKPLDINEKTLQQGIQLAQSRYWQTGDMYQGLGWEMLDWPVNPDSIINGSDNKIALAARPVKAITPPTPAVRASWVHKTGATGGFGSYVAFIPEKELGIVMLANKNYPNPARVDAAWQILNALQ
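E. coli AmpC (5.3 nM) in 20 mM phosphate pH 7.0 with 0.01% Triton X-100, preincubated 15 min RT with compound; nitrocefin (2 uL of 800 uM stock) hydrolysis followed by 480 nm absorbance every 20 s over 4 min.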
LT uptake inh: anthrax lethal toxin internalization inhibition; Cells, anthrax lethal toxin internalization, FRET ratio (460/530); Potency, µM (titrated, usually from 40 µM), without a hit: top-dose activity change, negative = inhibition, hits mostly inhibitors; actives 0.67% (n = 70,000); AID 912; further: on the % scale 0 is the no-effect control and ±100 the full control effect; nearly all actives have a fitted effect of over 50% in size
AmpC inh no det: AmpC beta-lactamase inhibition, detergent-free assay. Potency, µM (titrated, usually from 28.7 µM), for the others: at the top dose activity change, negative = inhibition. actives 1.8% (n = 71,000). P00811. AID 585. AmpC nitrocefin hydrolysis, absorbance 480 nm, no detergent; further: % of control where 0% means no effect
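Enzyme, pH 7.0 phosphate. Compound titrations were pre-incubated with AmpC for 15 min at room temperature before nitrocefin (stock 800 uM) addition; product formation was recorded at 480 nm every 20 s for 4 min.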
SmPrx2 inh: inhibitors of Schistosoma mansoni peroxiredoxin 2; S. mansoni Prx2 activity coupled to TGR/GSH (TGR is thioredoxin glutathione reductase), NADPH fluorescence loss, qHTS; Potency, µM; actives 0.07% (n = 65,000)
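Prx2 activity was followed as the loss of NADPH fluorescence (ex 365/em 450 nm), read every 30 sec for 8 min after H2O2 start. The enzyme mix (50 nM Prx2, 25 nM TGR, GSH, NADPH; pH 7.4 phosphate buffer) was incubated with compound for 15 min at room temperature first.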
Starred values were filed as active, the others as inactive; ? = inconclusive; . = no result given; [ ] = dose if it differs, or a comment. Unless noted, the call rests on the fitted dose curve. Potency means the concentration at half of the fitted maximal effect.

SMILES	AmpC inh det	LT uptake inh	AmpC inh no det	SmPrx2 inh
COc1cccc(CNC(=O)c2nnn(CC(=O)Nc3ccc(C)c(C)c3)c2N)c1	2%	-11%	-8%	>57
C=CCSc1nnc(NC(=O)CSc2nc3ccccc3o2)s1	-3%	26%	10µM*[single pt active]	>57
O=C(O)c1cccc(SSc2cccc(C(=O)O)c2)c1	-1%[5.75 µM]	-14%[8 µM]	0%[5.75 µM]	>57
CCOC(=O)CCc1c(C)nc2c(c(C)nn2C(C)(C)C)c1C	13%	?	4µM*[single pt active]	>57
O=C(O)CCCCn1cnc2c(=S)nc[nH]c21	5%[5.75 µM]	-6%[8 µM]	-11%[5.75 µM]	>57
CN1CCN(CCCN2c3ccccc3Sc3ccc(Cl)cc32)CC1	-2%[12.8 µM]	25µM*	61%[12.8 µM]	>57
Cc1cc(-c2ccc(N=Nc3cc(S(=O)(=O)O)c4ccccc4c3N)c(C)c2)ccc1N=Nc1cc(S(=O)(=O)O)c2ccccc2c1N	13µM*	?	5µM*	.
COc1cc2c(cc1OC)[C@@]13CCN4CC5=CCO[C@H](CC(=O)O)[C@@H]([C@H]1N2)[C@H]5C[C@H]43	-3%[5.75 µM]	?	6%[5.75 µM]	>57
O=Nc1ccc(NO)cc1	7%	2%	0%	.
Cc1ccc2c(c1)NC(=O)C(CC(=O)NCc1cccnc1)O2 (configuration not stated)	10%	-25%	4µM*[single pt active]	>57
CO[C@@H]1/C=C\O[C@]2(C)Oc3c(C)c(O)c4c(O)c(cc(O)c4c3C2=O)NC(=O)/C(C)=C\C=C/[C@H](C)[C@@H](O)[C@H](C)[C@H](O)[C@H](C)[C@H](OC(C)=O)[C@@H]1C	-3%[5.75 µM]	3%[8 µM]	16%[5.75 µM]	>57
O=C(CSc1nnc(-c2cccnc2)n1Cc1ccco1)N1c2ccccc2Sc2ccccc21	1%	16µM*	141%	>57
O=C(O)c1ccccc1-c1c2cc(Br)c(=O)cc-2oc2[c]([Hg])c(O)c(Br)cc12	-3%[12.8 µM]	?	-17%[12.8 µM]	0.037*
O=C(Nc1cnn(Cc2ccc(Cl)cc2Cl)c1)c1noc2c1CCCC2	13%	?	4µM*[single pt active]	>57
Cc1ccc2oc(=O)c3cc(C(=O)NCCN4CCN(C)CC4)sc3c2c1	14%	-17%	4µM*[single pt active]	>57
c1cncc(CSc2nnc(-c3cccnc3)n2Cc2ccco2)c1	-3%	-1%	-8%	>57
C[C@@H](C(=O)Nc1ccc2ccccc2c1)[C@@H]1C[C@@]1(C)[C@@H](NS(=O)(=O)c1ccccc1)c1ccccc1	1%	?	-14%	>57
O=C(Nc1nc(-c2ccc(S(=O)(=O)N3CCCC3)cc2)cs1)c1cccs1	-1%	-26%	-12%	>57
CCN(CC)CCCN1C(=O)C(O)=C(C(C)=O)C1c1ccc(OC)cc1OC (configuration not stated)	12%	-3%	4µM*[single pt active]	>57
Cc1cc(NC(=O)c2cc(-c3ccco3)on2)nn1Cc1ccc(Cl)cc1	-3%	-24%	16µM*	>57
COC(=O)C1CCN(C(c2cc(OC)c(OC)c(OC)c2)c2sc3nc(C)nn3c2O)CC1 (configuration not stated)	9%	-4%	10%	>57
CC(C)c1ccc(C(O)(C(=O)O)c2ccc(C(C)C)cc2)cc1	-4%[5.75 µM]	-7%[8 µM]	5%[5.75 µM]	>57
CSc1nc(-c2ccco2)nn1C(=O)c1ccc(C)cc1	12%	?	4µM*[single pt active]	>57
O=C(Nc1nc2c(s1)CCCC2)c1ccc2ncsc2c1	13%	10µM*	78%	>57
Cc1ccc(S(=O)(=O)Nc2ccc3nc(N)sc3c2)cc1	2%	-21%	10µM*	>57
SMILES	AmpC inh det	LT uptake inh	AmpC inh no det	SmPrx2 inh
N#CCCS(=O)(=O)c1nnnn1-c1ccccc1	-7%	10µM*	0%	?
COc1ccccc1S(=O)(=O)Cc1ccc(C(=O)NCc2cccs2)o1	-9%	.	-2%	>57
CC1(C)S[C@@H]2[C@H](NC(=O)C3(N)CCCCC3)C(=O)N2[C@H]1C(=O)O	0.013µM*	-12%[3.58 µM]	0.0063µM*	>57
Nc1c(S(=O)(=O)O)cc(S(=O)(=O)O)c2ccc(N=Nc3ccccc3)c(O)c12	-5%[5.75 µM]	0%[8 µM]	-8%[5.75 µM]	>57
Cc1cc(C)cc(N(CC(=O)N2CCn3c2nc2ccccc23)S(=O)(=O)c2c(C)noc2C)c1	11%	?	4µM*[single pt active]	>57
CN1C[C@@H](CNC(=O)OCc2ccccc2)C[C@H]2c3cccc4c3c(cn4C)C[C@@H]21	-1%	?	73%	>57
O=C1c2ccccc2C(O)N1c1ccc(Cl)cc1 (configuration not stated)	7%	-14%	-8%	>57
CCCCCCCCCCCCCC(=O)O[C@H]1[C@@H](C)[C@@]2(O)[C@@H](C=C(CO)C[C@]3(O)C(=O)C(C)=C[C@@H]23)C2C(C)(C)[C@]21OC(C)=O (some centres not stated)	-6%	?	108%	>26
Cn1c(C(=O)N2CCCC2)cc2c(=O)n(C)c3ccccc3c21	12%	2%	11%	>57
COc1cccc(-n2c(Cc3cc(=O)[nH]c(=O)[nH]3)nnc2SCC(=O)N2CCCCC2)c1	12%	-2%	4µM*[single pt active]	>57
Oc1ccc(Cl)cc1Cc1cc(Cl)ccc1O	4%	16µM*	?	.
NC(=O)C1(N2CCCCC2)CCN(C(=O)c2cccs2)CC1	12%	11%	4µM*[single pt active]	>57
COc1ccccc1CNc1nc(-c2cccc(NS(C)(=O)=O)c2)nc2ccccc12	9%	13µM*	-11%	>57
COc1ccc(CCNC(=O)CSc2nc(N)c(C#N)c(-c3cccs3)c2C#N)cc1OC	1%	?	53%	>57
CN1CCc2c(sc3c2C(=O)NC(c2ccco2)N3)C1 (configuration not stated)	22%	?	9%	>57
COc1ccc(OC)c(NC(=O)c2cc(-c3cc(Cl)ccc3O)n[nH]2)c1	-1%	.	10µM*	>57
O=C(O)C(NS(=O)(=O)c1cccc2cccnc12)c1ccccc1 (configuration not stated)	11%	-5%	-1%	>57
N=C(N)c1ccc(/C=C\c2ccc(C(=N)N)cc2)cc1	-4%[5.75 µM]	2%[8 µM]	1%[5.75 µM]	>57
Cn1c(Cn2c(=O)sc3ccccc32)nnc1SCC(=O)N1CCCc2ccccc21	13%	-9%	4µM*[single pt active]	>57
COc1ccccc1S(=O)Cc1ccc(C(=O)NC2CCCC2)o1 (configuration not stated)	11%	-19%	4µM*[single pt active]	>57
O=C(Cn1c(NCCCO)nc2ccccc21)c1cccs1	8%	7%	3.2µM*[single pt active]	>57
CN(C)c1ccc(N)cc1	10%	?	39%	.
C=C1C(=O)O[C@H]2C[C@@]3(C)CCCC(=C)[C@@H]3C[C@H]12	1%	?	35%	>57
CCCCC(CC)COCC1CO1 (configuration not stated)	7%	-2%	-4%	.
O=C(Nc1ccc(-c2noc(CCc3ccccc3)n2)cc1)c1cccnc1	-3%	10µM*	98%	>57
CCCCN(CC)CCNc1c(N2CCN(C(=O)OCC)CC2)c(=O)c1=O	-6%	5%	-6%	>57
NNc1c(C(N)=O)c2c(N)ncnc2n1[C@@H]1O[C@H](CO)[C@@H](O)[C@@H]1O	-3%[5.75 µM]	-11%[8 µM]	-12%[5.75 µM]	>57
CC(C)=CCC/C(C)=C/COc1c2ccoc2cc2oc(=O)ccc12	14%	?	13µM*	>57
COc1ccc2cc3cc(C(=O)NCCc4ccc(OC)c(OC)c4)oc3nc2c1	-2%	13µM*	65%	>57

Screening results (PubChem)
